Assay [1] is described as follows: blockers of polyQ-driven CASP3 activation – cell-based (AID 1583). Conditions: polyglutamine-induced caspase-3 activation, cell assay; stronger effect = higher value;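 tested at 10 µM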.
A short description of assay [2]: yeast 75Q aggregation reduction – 75Q-TubU reporter (AID 1593). To be noted: Yeast 75Q polyglutamine aggregation reporter.
Assay [3] is described as follows: restoration of touch response, mutant HTT neurons – whole organism, C. elegans mechanosensory neurons, N-terminal huntingtin (AID 1599). To be noted: C. elegans polyQ-huntingtin mechanosensory neurons, stronger effect = higher value.
The nature of assay [4]: blockers of cytochrome c efflux from mitochondria – biochemical, purified mitochondria (AID 1603).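 Further: mouse liver mitochondria challenged with calcium chloride; signal normalized to the plate average as 100%.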 To be noted: stronger effect = lower value.
Assay [5] in a line: polyglutamine aggregate formation blockers (AID 1604). Conditions: polyglutamine-induced protein aggregation inhibition assay; stronger effect = higher value; tested at 2.5 µM.
Assay [6] can be described thus: glutamate transport activators, MN-1 cells, MN-1 cell line (AID 1612).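 Further: tested at 1 µM final; 0% = mean of DMSO vehicle wells on each plate; positive means more glutamate uptake than control and negative means less.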 To be noted: MN-1 motor neuron cells, stronger effect = higher value.
Assay [7] is described as follows: 75Q-TubH aggregate inhibition, S. cerevisiae, yeast (AID 1616). To be noted: S. cerevisiae 75Q-TubH polyglutamine aggregation suppression; stronger effect = higher value.
Assay [8] is described as follows: compounds altering viability of human ES cells (AID 493140).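 Further: cells exposed to compounds for four days before counting.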 To be noted: human embryonic stem cell survival screen; stronger effect = higher value.
The nature of assay [9]: signal quenchers or enhancers, Cy5 substrate/SSB – biochemical, NIH Clinical Collection, E. coli SSB, artefact control for HCV NS3 helicase inhibitor project (AID 743268). Conditions: Cy5-oligo bound E. coli SSB, fluorescence interference.
Assay [10] has as its system Hepatitis C virus NS3 helicase. The assay can be described thus: blockers of NS3h binding to DNA – biochemical, fluorescence polarization, NIH Clinical Collection, primary screen (AID 743270). To be noted: NS3 helicase binding to Cy5-dT15 DNA, stronger effect = higher value, concentration not given here. (Fluorescence polarisation rises when a labelled molecule tumbles more slowly, as on binding a larger partner.)

The target of assay [11] is Single-stranded DNA-binding protein (Escherichia coli (strain K12)) (UniProt P0AGE0). The assay can be described thus: SSB-ssDNA binding inhibitors – biochemical, fluorescence polarization, NIH Clinical Collection, counter-screen for HCV NS3 helicase inhibitor project (AID 743271; in the data active means inhibition above about 28%). To be noted: E. coli SSB-DNA binding, stronger effect = higher value, concentration not given here.
Assay [12] can be described thus: compounds distorting NS3 helicase fluorescence signal – biochemical, NIH Clinical Collection, artefact control for HCV NS3 helicase inhibitor project (AID 743272).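 Further: HCV NS3 helicase with a Cy5 labelled single stranded DNA probe.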 Conditions: fluorescence interference counterscreen, HCV NS3 helicase assay; stronger effect = lower value. In general terms: The purpose of a counterscreen is to sort out artefacts and off-target activity.
Assay [13] in a line: modulation of C. elegans fzo-1 (AID 1259413).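 Further: fzo-1 mutant C. elegans worms in liquid wells.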 To be noted: C. elegans fzo-1 modulator screen, mean read-out; stronger effect = higher value.
Assay [14] has as its target Mitogen-activated protein kinase 7 (Homo sapiens) (UniProt Q13164). Kind of assay: Gal4-ERK5 driven luciferase induction – cell-based, HTS, primary screen (AID 1508626;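 active means luciferase signal above three times the same-plate solvent-only control wells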;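 further: luciferase driven by Gal4-ERK5 fusion binding five Gal4 sites before minimal TATA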). Conditions: HeLa Gal4-ERK5 transactivation, 18 h, at 5 µM, stronger effect = higher value.
Assay [15] can be described thus: galactose survival enhancers in mitochondrial complex I cybrids – cell-based, galactose medium, ATP luminescence, primary screen (AID 1645843;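 active means z-score of at least 1.8 in each of two replicates, scored against plate mean and spread of sample wells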;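 further: positive z means more ATP and so rescue of galactose-driven cybrid death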). To be noted: complex I mutant cybrid cells, 72 h, stronger effect = higher value.
The next assay has as its system R275C/beta1. Kind of assay: BK channel mutant inhibitors and activators – cell-based, U2OS BacMam, thallium flux, beta subunits, selectivity assay, profiling panel (AID 1259406;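 active means thallium flux through the channel raised or lowered by more than 3 SD from vehicle-only wells, actives on both sides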;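 further: initial slope of Thallos dye fluorescence rise after thallium is added; log ratio against the mean of 0.3% DMSO vehicle wells on the same plate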). Conditions: U2OS BacMam BK variants, at 30 µM.
In the next assay the test system is R275C/beta2Delta. The assay is described as above. Conditions: U2OS BacMam BK variants, at 30 µM.
Another assay concerns R275C/beta4. Described as above. To be noted: U2OS BacMam BK variants, at 30 µM.
A further assay has as its system R275C/Slo1WT/beta2. The description is as above. To be noted: U2OS BacMam BK variants, at 30 µM.

Values joined by “and” are separate entries in the source; they are usually repeats but may differ in a detail not shown here. Equal entries are not always repeated. For some of these results: Entries with a potency or affinity are not part of this list. Active and inactive are the calls of the source. Unless noted, how the calls were made is not given here.

Mitogen-activated protein kinase 7 (Homo sapiens), sequence (Q13164 whole entry, looked up, the tested form may be a part): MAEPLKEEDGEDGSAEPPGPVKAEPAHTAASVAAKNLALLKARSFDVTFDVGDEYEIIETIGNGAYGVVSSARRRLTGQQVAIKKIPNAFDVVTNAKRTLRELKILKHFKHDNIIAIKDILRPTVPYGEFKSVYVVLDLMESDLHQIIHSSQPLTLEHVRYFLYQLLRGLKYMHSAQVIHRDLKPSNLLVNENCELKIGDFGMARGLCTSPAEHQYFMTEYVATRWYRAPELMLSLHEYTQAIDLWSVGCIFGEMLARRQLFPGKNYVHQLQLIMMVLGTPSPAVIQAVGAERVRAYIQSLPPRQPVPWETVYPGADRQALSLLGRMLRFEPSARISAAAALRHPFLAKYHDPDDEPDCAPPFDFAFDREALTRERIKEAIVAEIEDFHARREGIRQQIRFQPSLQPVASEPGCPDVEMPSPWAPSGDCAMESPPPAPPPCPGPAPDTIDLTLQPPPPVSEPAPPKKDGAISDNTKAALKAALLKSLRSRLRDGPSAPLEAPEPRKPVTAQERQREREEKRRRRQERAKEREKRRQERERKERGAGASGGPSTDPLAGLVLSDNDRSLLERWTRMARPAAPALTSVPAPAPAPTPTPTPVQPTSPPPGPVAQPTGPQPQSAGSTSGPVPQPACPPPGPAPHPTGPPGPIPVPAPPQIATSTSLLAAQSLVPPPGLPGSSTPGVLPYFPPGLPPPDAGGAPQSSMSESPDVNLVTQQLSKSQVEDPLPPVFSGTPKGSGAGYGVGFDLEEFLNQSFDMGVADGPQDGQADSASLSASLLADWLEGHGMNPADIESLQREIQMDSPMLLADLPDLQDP

As a reminder, the inhibition is the relative decrease from the control value, in per cent. As to `CC[N+](C)(C)c1cccc(O)c1`, the values for the inhibition in [1], in [10] and in [11] were 0.97%, -1.36% (inactive) and 0.29% (inactive), respectively. Besides, in assay [2], the score was determined as 1.45. Further, the rescue above control in assay [3] was -4.06. Also, the cytochrome c release ratio in assay [4] came out at 0.79. The inhibition of aggregation in [5] was 49.4%. The glutamate uptake change in assay [6] is -4.41%. The compound further had an aggregation suppression score in assay [7] of 1.27. In addition, in assay [8], the survival was 20.2 (inactive). Besides, the fluorescence ratio in assay [9] is 1.03 (inactive); in assay [12] it was 0.96 (inactive). Moreover, the mean signal in assay [13] is 239 (inactive). For the same compound, the luciferase signal in assay [14] is 68 AU (inactive). The z-score in assay [15] is 0.66 (inactive) and 0.015 (inactive). The log fold change Tl+ flux was -0.022 (inactive) in the assay with R275C/beta1, 0.0107 (inactive) in the assay with R275C/beta2Delta, -0.0318 (inactive) in the assay with R275C/beta4 and 0.00666 (inactive) with R275C/Slo1WT/beta2.
On to `CN(C)CCCN1c2ccccc2Sc2ccc(Cl)cc21`, for which the inhibition in [1] is 1.97%; in [10], -4.09% (inactive); in [11] it was -1.24% (inactive). Also, the score in assay [2] is 0.97. In assay [3], the rescue above control was found to be 0. The cytochrome c release ratio in assay [4] worked out at 1.17. In [5], this compound had an inhibition of aggregation of 35.3%. The glutamate uptake change in assay [6] was determined as 11.9%. In [7], this compound registered an aggregation suppression score of 1.25. For the same compound, the survival in assay [8] is 3.17 (inactive). The results for the fluorescence ratio in assay [9] and in assay [12] were 1.03 (inactive) and 0.91 (inactive), respectively. The mean signal in assay [13] was 252 (inactive). Also, the luciferase signal in assay [14] is 68 AU (inactive). The z-score in assay [15] was -1.52 (inactive) and -1.29 (inactive) and -1.43 (inactive). For the same compound, the log fold change Tl+ flux with R275C/beta1 is 0.272 (active); in the assay on R275C/beta2Delta it was 0.103 (active); with R275C/beta4, 0.154 (active); with R275C/Slo1WT/beta2, -0.0668 (inactive).
For the compound `CN(C)C(=O)Oc1ccc[n+](C)c1`, the inhibition in assay [1] is 18.4%; in assay [10] it was 0.45% (inactive); in [11], 0.29% (inactive). For the same compound, in [2], the score worked out at 1.37. For the same compound, the rescue above control in assay [3] is -0.24. For the same compound, in [4], the cytochrome c release ratio was found to be 0.97. The inhibition of aggregation in assay [5] stood at 27%. The glutamate uptake change in assay [6] is -0.9%. Moreover, the aggregation suppression score in assay [7] is 1.35. In addition, the fluorescence ratio is 1.01 (inactive) in [9] and 0.97 (inactive) in [12]. Besides, the mean signal in assay [13] was 265 (inactive). In addition, in [14], the luciferase signal is 48 AU (inactive). The z-score in assay [15] was 0.81 (inactive) and 0.62 (inactive). The log fold change Tl+ flux in the assay with R275C/beta1 is -0.0401 (inactive); in the assay with R275C/beta2Delta, 0.0292 (inactive); with R275C/beta4, -0.0147 (inactive); with R275C/Slo1WT/beta2, 0.0451 (inactive).
As to `CN(C)CCC[C@@]1(c2ccc(F)cc2)OCc2cc(C#N)ccc21`, the fluorescence ratio is 1.05 (inactive) in assay [9] and 0.96 (inactive) in assay [12]. Moreover, the results for the inhibition in assay [10] and in assay [11] were -1.98% (inactive) and 6.83% (inactive), respectively. For the same compound, the mean signal in assay [13] is 287 (inactive). Also, in assay [15], the z-score is 0.15 (inactive) and 0.43 (inactive). In addition, the log fold change Tl+ flux with R275C/beta1 is 0.0547 (inactive); with R275C/beta2Delta it was 0.0841 (inactive); in the assay with R275C/beta4, 0.0144 (inactive); in the assay with R275C/Slo1WT/beta2, 0.0208 (inactive).
For `CCOC(=O)[C@H](CCc1ccccc1)N[C@@H](C)C(=O)N1Cc2ccccc2C[C@H]1C(=O)O`, the inhibition was 20.2% in assay [1], -8.64% (inactive) in [10] and -0.48% (inactive) in [11]. The compound also yielded a score in assay [2] of 1.04. Further, in assay [3], the rescue above control was 4.28. Further, the cytochrome c release ratio in assay [4] was 0.82. The same compound showed an inhibition of aggregation in assay [5] of 37.2%. The glutamate uptake change in assay [6] worked out at 3.41%. In addition, the aggregation suppression score in [7] is 1.35. For the same compound, the fluorescence ratio in [9] is 1.02 (inactive); in assay [12], 1.04 (inactive). In [13], the mean signal was 206 (inactive). Besides, the luciferase signal in assay [14] was 64 AU (inactive). In addition, the z-score in assay [15] is 0.72 (inactive) and 0.435 (inactive). The log fold change Tl+ flux in the assay with R275C/beta1 was 0.0226 (inactive); in the assay with R275C/beta2Delta, 0.0266 (inactive); in the assay on R275C/beta4 it was 0.0169 (inactive); in the assay with R275C/Slo1WT/beta2, 0.0209 (inactive).
As for `Cc1nc2ccccn2c(=O)c1CCN1CCC(C(=O)c2ccc(F)cc2)CC1`, the survival in assay [8] was 8.08 (inactive). The fluorescence ratio in assay [9] is 0.95 (inactive); in [12] it was 0.93 (inactive). Moreover, the inhibition in assay [10] was 5.94% (inactive); in [11], 3.75% (inactive). Further, the mean signal in assay [13] is 234 (inactive). Also, the luciferase signal in assay [14] was 52 AU (inactive). Also, in assay [15], the z-score was -1.02 (inactive) and -0.645 (inactive). Moreover, the log fold change Tl+ flux with R275C/beta1 was -0.0266 (inactive); in the assay on R275C/beta2Delta, -0.0363 (inactive); in the assay on R275C/beta4, -0.0285 (inactive); with R275C/Slo1WT/beta2, 0.00703 (inactive).
As to `O=C(CCCN1CC=C(n2c(=O)[nH]c3ccccc32)CC1)c1ccc(F)cc1`, the inhibition in assay [1] is -1.81%; in [10], -5.15% (inactive); in assay [11], -0.1% (inactive). In addition, the score in assay [2] worked out at 1.12. For the same compound, in assay [3], the rescue above control was 6.51. The cytochrome c release ratio in assay [4] worked out at 1.19. The same compound registered an inhibition of aggregation in assay [5] of 63.6%. The glutamate uptake change in assay [6] is 4.12%. In addition, the aggregation suppression score in assay [7] amounted to 1.21. In addition, in assay [8], the survival was 4.83 (inactive). The values for the fluorescence ratio in assay [9] and in [12] were 0.99 (inactive) and 1 (inactive), respectively. Besides, the mean signal in [13] is 249 (inactive). For the same compound, the luciferase signal in assay [14] is 68 AU (inactive). The z-score in assay [15] is -0.69 (inactive). Besides, the log fold change Tl+ flux with R275C/beta1 is 0.0837 (active); in the assay with R275C/beta2Delta, 0.0699 (inactive); with R275C/beta4 it was 0.00129 (inactive); in the assay on R275C/Slo1WT/beta2 it was 0.0371 (inactive).
For `CCN(CC)CCOC(=O)c1ccc(N)cc1`, the inhibition was 9.09% in assay [1], -3.18% (inactive) in assay [10] and 0.29% (inactive) in assay [11]. The score in [2] stood at 1.48. Further, the rescue above control in [3] is -15. Further, in assay [4], the cytochrome c release ratio was found to be 1.16. In assay [5], this compound displayed an inhibition of aggregation of 23.9%. Also, in assay [6], the glutamate uptake change is 22.4%. Also, the aggregation suppression score in assay [7] was determined as 1.46. Moreover, the survival in [8] is 15.7 (inactive). In addition, the fluorescence ratio in assay [9] was 1.06 (inactive); in [12], 0.92 (inactive). In [13], the mean signal is 231 (inactive). Besides, the luciferase signal in assay [14] was 92 AU (inactive). In [15], the z-score was 0.17 (inactive) and -0.015 (inactive). Moreover, the log fold change Tl+ flux in the assay with R275C/beta1 is -0.0214 (inactive); in the assay with R275C/beta2Delta it was 0.0278 (inactive); in the assay on R275C/beta4, -0.0586 (inactive); in the assay with R275C/Slo1WT/beta2, -0.013 (inactive).
Take `NCC(=O)CCC(=O)O`: the results for the fluorescence ratio in [9] and in [12] were 1.05 (inactive) and 1.02 (inactive), respectively. Further, the inhibition in [10] was -2.27% (inactive); in [11] it was -0.48% (inactive). For the same compound, in [13], the mean signal was 245 (inactive). For the same compound, the luciferase signal in assay [14] was 84 AU (inactive). Further, the z-score in assay [15] is 0.925 (inactive). Besides, the log fold change Tl+ flux with R275C/beta1 was -0.0231 (inactive); with R275C/beta2Delta it was -0.0499 (inactive); with R275C/beta4, -0.0959 (inactive); with R275C/Slo1WT/beta2, -0.117 (active).

The values are drawn from PubChem BioAssay.
